Reference: PubChem BioAssay (NCI)
Compounds without any hit were thinned out: in the full panel of roughly 83,000, 20% have a hit.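 How to read the values: 0–100, growth inhibition (40 = 60% inhibited); 0, no net growth; -100 to 0, cell death (-40 = 40% of starting cells died; -100 = all dead).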 Activity calls are given as the source filed them. Rule for the calls: active = growth percent below 10; inactive = the rest.

Each compound was assayed on MDA-MB-468 breast (assay: NCI-60 one-dose screen, 48 h (100 = growth as untreated, 0 = no growth, -100 = all killed)). Conditions: 10 µM unless noted.
With `COc1ccc(-c2cc(Cc3cccs3)c(=O)n(Cn3cncn3)n2)cc1` the growth was 102% (inactive).
In the case of `c1ccc(-n2nnnc2-c2cccc3ccccc23)cc1`, the growth is reported as -22.5% (active).
In the case of `CC(C)(C)c1ccc(C(=O)Nc2sc3c(c2C(N)=O)CCC(=O)C3)cc1`, the growth is reported as -54.7% (active).
`CC1OC2CC(=O)OC2C2=C1C(=O)c1c(O)cccc1C2=O` (stereo not given) was tested, and the growth was -73.4% (active).
In the case of `COc1ccc(-c2nc(SCCC(C)C)nc(Nc3ccc(C(=O)O)cc3)c2C#N)cc1`, the growth is reported as 105% (inactive).
